# Measurements from PMC5540273 (PLoS ONE, 2017).
# Columns and labels:
# Settings in all cases: concentration: 1 μM, replicates: in singlicate; n = 1
# ACVR2B = system: ACVR2B
# ACVRL1 = system: ACVRL1
# ADCK3 = system: T1, ADCK3
# T1 construct: gene CABC1
# ADCK4 = system: ADCK4
# AKT1 = system: AKT1
# AKT2 = system: AKT2
# AKT3 = system: AKT3
# ALK = system: ALK
# AMPK-alpha1 = system: T2, AMPK-alpha1
# T2 construct: gene PRKAA1
# AMPK-alpha2 = system: T3, AMPK-alpha2
# T3 construct: gene PRKAA2
# ANKK1 = system: ANKK1
# ARK5 = system: T4, ARK5
# T4 construct: gene NUAK1
# ASK1 = system: T5, ASK1
# T5 construct: gene MAP3K5
# ASK2 = system: T6, ASK2
# T6 construct: gene MAP3K6
# AURKA = system: AURKA
# AURKB = system: AURKB
# AURKC = system: AURKC
# AXL = system: AXL
# BIKE = system: T7, BIKE
# T7 construct: gene BMP2K
# BLK = system: BLK
# 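Also: KINOMEscan kinase panel screen.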
Compound,%Inh (ACVR2B) [%],%Inh (ACVRL1) [%],%Inh (ADCK3) [%],%Inh (ADCK4) [%],%Inh (AKT1) [%],%Inh (AKT2) [%],%Inh (AKT3) [%],%Inh (ALK) [%],%Inh (AMPK-alpha1) [%],%Inh (AMPK-alpha2) [%],%Inh (ANKK1) [%],%Inh (ARK5) [%],%Inh (ASK1) [%],%Inh (ASK2) [%],%Inh (AURKA) [%],%Inh (AURKB) [%],%Inh (AURKC) [%],%Inh (AXL) [%],%Inh (BIKE) [%],%Inh (BLK) [%]
Cc1cc(-c2ccc3c(c2)CC[C@@H](N[C@@H](C)c2ccccc2)C3)cnc1N.Cl [GW412617],0,37,41,1,0,27,14,52,2,20,69,13,33,0,0,35,26,33,40,13
COc1cc2nccc(Nc3ccc(NC(=O)c4ccc(C)cc4)c(O)c3)c2cc1OC.Cl [GW440132],0,0,10,41,0,1,0,6,0,0,0,0,0,0,7,50,57,0,7,95.5
Cn1ccc2ncnc(Oc3ccc(Nc4nc5ccccc5[nH]4)cc3)c21,0,0,0,0,0,16,0,0,7,0,0,14,0,0,0,95.2,3,0,0,0
Cn1ccc2ncnc(Oc3ccc(NC(=O)Nc4ccccc4)cc3)c21,0,0,12,5,13,0,0,0,0,2,0,4,16,0,15,93.7,84,0,0,2
CC(C)(C)c1ccc(C(=O)Nc2cn3cc(Cl)ccc3n2)cc1,9,0,5,0,5,0,0,3,0,16,0,0,86,0,0,64,17,0,0,0
COC(=O)c1c(-c2ccccc2)c2cc(C(=O)O)ccc2c(=O)n1Cc1ccccc1,0,20,0,0,0,0,1,0,0,7,0,5,0,0,0,11,0,0,0,0
Cc1cc(N2Cc3ccccc3C2)nc(Nc2ccc(S(=O)(=O)N3CCOCC3)cc2)n1.Cl [GSK1669917],0,0,7,8,96.3,0,0,5,0,16,24,0,0,0,0,0,0,0,9,16
CCn1c(-c2ccccn2)nc2cnccc21 [SB-736398],0,0,56,6,0,19,0,34,5,10,0,0,17,0,0,3,7,12,16,9
O=C(Nc1ccccc1)Nc1cccc(Oc2ccc3nccn3n2)c1,6,0,5,18,32,0,20,17,11,0,0,0,0,0,0,8,26,7,0,0
CS(=O)(=O)c1ccc(-c2nc3n(c2-c2ccncc2)CCC3)cc1 [SKF-105942],0,0,11,58,0,100,0,28,24,0,0,8,11,0,0,34,0,0,3,9
Cc1cccc(-c2nc(Nc3cccc(C(N)=O)c3)c3ccccc3n2)n1 [GW876019],19,0,20,26,9,0,0,22,31,0,0,6,17,0,0,30,12,0,11,21
Fc1cc(Cl)ccc1Nc1ccnc2cc(I)ccc12 [GW551191],85,5,0,23,0,18,58,29,0,0,5,3,0,0,0,28,41,0,16,38
COc1cccc(NC(=O)NC2CCN(c3ccnc(Nc4ccc(F)cc4)n3)C2)c1 (centres unmarked) [GSK1379721],4,0,1,22,0,0,0,24,0,0,4,9,8,4,21,0,8,0,0,0
COC(=O)c1c(-c2ccccc2)c2cc(OC)ccc2c(=O)n1Cc1ccccc1,0,0,0,0,1,12,0,28,21,0,0,27,0,37,25,22,0,0,0,0
Cl.O=C(Nc1cccc(-c2nn3ncccc3c2-c2ccnc(Nc3cccnc3)n2)c1)c1c(F)cccc1F [GSK312879],0,2,27,2,0,19,10,24,0,12,16,0,0,13,0,24,19,11,31,2
Cc1ccc(-c2cc(-c3c[nH]nc3-c3ccccn3)ccn2)cc1 [GW684088],49,0,22,37,0,0,0,16,0,0,0,94.7,0,0,2,0,10,5,20,0
Cl.NC(=O)c1cccc(Nc2nccc(Nc3ccc(Oc4cccc(Cl)c4)c(Cl)c3)n2)c1 [GW659008],14,0,5,32,0,8,0,24,42,33,0,0,0,0,6,49,21,12,33,84
Cc1cccc(-c2cc(Nc3ccncc3)c3ccccc3n2)n1 [GSK223675],0,0,0,11,0,0,0,26,0,8,6,8,11,9,9,0,1,0,9,11
COc1cccc(-c2cc(-c3c[nH]nc3-c3ccccn3)ccn2)c1 [GW680338],18,0,25,26,0,0,0,34,7,0,13,0,0,27,0,0,89,7,54,8
